The list is not random: actives were taken first. Their share in the collection is about 19%.
uPA generation – qHTS for Inhibitors of Cell Surface uPA Generation; hit rate 0.31% among 330,000; Potency, µM (series often up to 38.3 µM), inactives show at the top dose activity change, negative = inhibition, most hits filed as inhibitors; cell surface uPA generation assay, qHTS; active means well fitted inhibition curve with a large enough effect; inconclusive means small, poorly fitted or top-dose-only effect; inactive means no such curve, though single readings can be large or run the other way; tested in mouse RAW 264.7 cells; further: potency means the concentration at half of the fitted maximal effect; nearly all actives have a fitted effect of over 55% in size
IL1B secr inh – qHTS for Inhibitors of Inflammasome Signaling: IL-1-beta AlphaLISA Primary Screen; THP-1 LPS/ATP IL-1B secretion, AlphaLISA, 16 h; active compounds read low; activity change, % at 57.5 µM; hit rate 4.7% among 360,000; AID 743279, 2014; in the data active means activity change below about -50%; inconclusive means mostly about -30% to -49%
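Secreted IL-1B measured by AlphaLISA bead assay after 16 h compound exposure of THP-1 cells; compounds (final up to 57.5 uM) added 1 h before LPS (250 ng/mL) and ATP (1.25 mM) stimulation; lower signal means less secretion.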
DT40 TDP1 no CPT – qHTS for Inhibitors of human tyrosyl-DNA phosphodiesterase 1 (TDP1): qHTS in cells in absence of CPT; DT40 Tdp1-/- hTDP1 cells, no CPT, ATP luminescence, 48 h; Potency, µM (titrated, usually from 46.2 µM), inactives show top-dose activity change, negative = growth inhibition, actives largely listed as inhibitors; hit rate 15% among 420,000; AID 686978, 2013; further: potency means the concentration at half of the fitted maximal effect; nearly all actives have a fitted effect of over 55% in size
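A cellular qHTS used chicken DT40 cells lacking endogenous Tdp1 but carrying stably transfected human TDP1. Compounds were applied without camptothecin, and cell growth kinetics were judged by ATP-dependent luminescence after ≥48 hr.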
DT40 TDP1 CPT – qHTS for Inhibitors of human tyrosyl-DNA phosphodiesterase 1 (TDP1): qHTS in cells in presence of CPT. chicken DT40 Tdp1-/-;hTDP1 cells + 20 nM CPT, ATP luminescence, 48 h. Potency, µM (series often up to 46.2 µM), for inactives: at the top dose activity change, negative = growth inhibition, most hits filed as inhibitors. hit rate 12% among 420,000. AID 686979, 2013; further: potency means the concentration at half of the fitted maximal effect; nearly all actives have a fitted effect of over 55% in size
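Cell growth measured by CellTiter-Glo luminescence after a minimum 48 h, 37 C compound exposure with 20 nM CPT in Tdp1-knockout DT40 cells stably expressing hTDP1, seeded 400/well; qHTS titration format.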
HT1080 IDH1KD tx – qHTS for induction of synthetic lethality in tumor cells producing 2HG: qHTS for the HT-1080-IDH1KD cell line. HT-1080 IDH1 knockdown viability, ATP luminescence, 48 h. Potency, µM (titrated, usually from 46.1 µM), without a hit: at the highest dose activity, negative = toxicity, most hits filed as cytotoxic. hit rate 2% among 360,000. AID 686971, 2013;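 further: potency means the concentration at half of the fitted maximal effect; 0% = DMSO wells and -100% = cell-free medium wells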
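In this qHTS, HT-1080 cells depleted of IDH1 are exposed for 48 h at 37 °C to compound titrations. Toxicity is scored from CellTiter-Glo luminescence, with DMSO as full viability and medium alone as none.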
HT1080NT lethal – qHTS for induction of synthetic lethality in tumor cells producing 2HG: qHTS for the HT-1080-NT fibrosarcoma cell line; HT-1080-NT fibrosarcoma viability, CellTiter-Glo ATP luminescence, 48 h; Potency, µM (titrated, usually from 46.1 µM), without a hit: top-dose activity, negative = less viability, actives largely listed as cytotoxic; hit rate 1.6% among 360,000; AID 686970, 2013;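 further: NT is the 2HG producing partner of a matched IDH1 knockdown line; potency means the concentration at half of the fitted maximal effect; 0% = DMSO-treated cells and -100% = media-only wells without cells; nearly all actives have a fitted effect of over 55% in size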
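Luminescent CellTiter-Glo readout after 48 hours of compound exposure at 37 degrees C defined viability of HT-1080-NT cells. Activity was normalized to DMSO wells and cell-free media wells; concentration-response curves were fitted and assigned curve classes.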
* hit, by the source's call; [ ] = remark or other dose. Unless noted, the call rests on the fitted dose curve; in most records, active means well fitted curve in the direction sought with a large enough effect; inconclusive means small, poorly fitted or top-dose-only effect, or another doubt; inactive means no such curve, though single readings can be large; an effect the other way counts as inactive or inconclusive. Unless noted, on the % scale 0 is the no-effect control and ±100 the full control effect.

How did COc1ccc2c(c1)OC(C)CN(CCNC(=O)c1cc3cc(F)ccc3[nH]1)C2 (stereo not given) do in these assays?
DT40 TDP1 no CPT: inconclusive; DT40 TDP1 CPT: 7%[9.04 µM]

How did CCN(CC)S(=O)(=O)c1ccc(C(=O)OCC(=O)NCc2ccco2)cc1 do in these assays?
uPA generation: -10%; IL1B secr inh: 17; DT40 TDP1 no CPT: -27%; DT40 TDP1 CPT: inconclusive; HT1080 IDH1KD tx: -22%; HT1080NT lethal: -16%

What do the screens show for `O=S(=O)(c1ccc2c(c1)OCO2)N1CCN(c2nc(-c3cccs3)nc3ccccc23)CC1`?
DT40 TDP1 no CPT: inconclusive; DT40 TDP1 CPT: inconclusive; HT1080 IDH1KD tx: 1%; HT1080NT lethal: 10%

How did Cc1c(CC(=O)NCc2ccccc2Cl)c(=O)oc2cc(O)ccc12 do in these assays?
DT40 TDP1 no CPT: -27%; DT40 TDP1 CPT: inconclusive

Results for O=C1NC(=O)/C(=C\c2ccccc2OCc2ccccc2)S1 ?
uPA generation: 6%; IL1B secr inh: 19; DT40 TDP1 no CPT: -13%; DT40 TDP1 CPT: -2%; HT1080 IDH1KD tx: -25%; HT1080NT lethal: -13%

Results for CCOc1ccc(-n2c(SCc3ccc(C#N)cc3)nnc2-c2cccnc2)cc1 ?
uPA generation: 2%; IL1B secr inh: -21; DT40 TDP1 no CPT: -19%; DT40 TDP1 CPT: 3%; HT1080 IDH1KD tx: -12%; HT1080NT lethal: -20%

Results for C[C@H]1COC(=O)[C@H](NC(=O)OCC2c3ccccc3-c3ccccc32)C/C=C\C[C@H](CC(=O)N(CCO)Cc2ccccc2)C(=O)N1 ?
uPA generation: inconclusive; IL1B secr inh: 7; DT40 TDP1 no CPT: 9.2µM*; DT40 TDP1 CPT: 9.2µM*; HT1080 IDH1KD tx: -12%; HT1080NT lethal: -11%

What do the screens show for `COc1ccccc1C(=O)Nc1c(C(=O)N(CCN(C)C)Cc2ccco2)oc2ccccc12`?
uPA generation: inconclusive; IL1B secr inh: inconclusive; DT40 TDP1 no CPT: 12µM*; DT40 TDP1 CPT: 9.2µM*; HT1080 IDH1KD tx: inconclusive; HT1080NT lethal: -3%

Results for Nc1ncc2[nH]c(N)nc2n1 ?
uPA generation: 3%; IL1B secr inh: 18; DT40 TDP1 no CPT: 7%; DT40 TDP1 CPT: 22%; HT1080 IDH1KD tx: 7%; HT1080NT lethal: 7%

Results for COc1cccc(N2CCN(C(=O)C3CCN(C(=O)Nc4ccccc4)CC3)CC2)c1 ?
IL1B secr inh: 1; DT40 TDP1 no CPT: -3%; DT40 TDP1 CPT: -11%; HT1080 IDH1KD tx: -5%; HT1080NT lethal: 7%

What do the screens show for `Cc1c(C(=O)NCCN2CCOCC2)cnn1-c1nccc(-c2cc3ccccc3o2)n1`?
DT40 TDP1 no CPT: -18%; DT40 TDP1 CPT: -17%

How did CCOC(=O)c1c(C)[nH]c(C)c1C(=O)COC(=O)/C=C/c1cccc(F)c1 do in these assays?
uPA generation: 3%; IL1B secr inh: -15; DT40 TDP1 no CPT: -23%; DT40 TDP1 CPT: -20%; HT1080 IDH1KD tx: 14%; HT1080NT lethal: 10%

How did CS(=O)(=O)Nc1cccc(-c2ccc3ncnc(N4CCNCC4)c3c2)c1 do in these assays?
DT40 TDP1 no CPT: inconclusive; DT40 TDP1 CPT: 15µM*

How did CN(CC(=O)Nc1ccc(Cl)cc1)CC(=O)Nc1cc(Cl)ccc1C#N do in these assays?
uPA generation: -19%; IL1B secr inh: -84*; DT40 TDP1 no CPT: 23µM*; DT40 TDP1 CPT: inconclusive; HT1080 IDH1KD tx: 0%[9.24 µM]; HT1080NT lethal: inconclusive

Results for Cc1ccc(S(=O)(=O)N2C[C@@H]3[C@H]4CC[C@H](C4)[C@@H]3[C@@H](C)[C@@H]2c2ccn([Si](C(C)C)(C(C)C)C(C)C)c2)cc1 ?
uPA generation: 13%; IL1B secr inh: 25; DT40 TDP1 no CPT: 23µM*; DT40 TDP1 CPT: inconclusive; HT1080 IDH1KD tx: 9%; HT1080NT lethal: 7%

Results for Cc1nn(CC(=O)NCCCN2CCN(Cc3ccccc3)CC2)c(=O)c2cc(-c3ccccc3)nn12 ?
uPA generation: -7%; IL1B secr inh: 5; DT40 TDP1 no CPT: 21µM*; DT40 TDP1 CPT: inconclusive; HT1080 IDH1KD tx: 1%; HT1080NT lethal: 2%

How did Cc1ccc(Cl)cc1N1CCN(C(=O)CN(C2CCCCC2)S(C)(=O)=O)CC1 do in these assays?
uPA generation: -7%; IL1B secr inh: inconclusive; DT40 TDP1 no CPT: 8.2µM*; DT40 TDP1 CPT: 15µM*; HT1080 IDH1KD tx: 21µM*; HT1080NT lethal: -7%

How did O=C(O)c1cccc(N2C(=O)/C(=C/c3ccc(SCc4ccc(Cl)cc4)o3)SC2=S)c1 do in these assays?
uPA generation: 8%; IL1B secr inh: 93; DT40 TDP1 no CPT: inconclusive; DT40 TDP1 CPT: 21µM*; HT1080 IDH1KD tx: inconclusive; HT1080NT lethal: -15%

What do the screens show for `CN1CCN(c2ccc(S(=O)(=O)N3CCCCC3)cc2NC(=O)/C=C/c2ccc(Cl)c([N+](=O)[O-])c2)CC1`?
uPA generation: -9%; IL1B secr inh: -81*; DT40 TDP1 no CPT: inconclusive; DT40 TDP1 CPT: inconclusive; HT1080 IDH1KD tx: inconclusive; HT1080NT lethal: -15%

How did COc1ccc(C(C)(NC(C)=O)c2nc(-c3cccc(F)c3)cs2)cc1 (stereo not given) do in these assays?
IL1B secr inh: -17; DT40 TDP1 no CPT: inconclusive; DT40 TDP1 CPT: inconclusive; HT1080 IDH1KD tx: 2%; HT1080NT lethal: 9%

How did Cc1cccc(C(=Cc2ccc([N+](=O)[O-])cc2)C(=O)O)c1 do in these assays?
IL1B secr inh: 12; DT40 TDP1 no CPT: inconclusive; DT40 TDP1 CPT: -24%; HT1080 IDH1KD tx: 0%; HT1080NT lethal: 6%

Results for CCc1ccc2nc(N(CCN(C)C)C(=O)c3ccc4ncsc4c3)sc2c1 ?
uPA generation: 0%; IL1B secr inh: -76*; DT40 TDP1 no CPT: -26%; DT40 TDP1 CPT: 0%; HT1080 IDH1KD tx: -1%; HT1080NT lethal: -27%

Results for CCC(=NCCc1c(C)[nH]c2ccccc12)C1=C(O)CC(c2ccccc2)CC1=O (stereo not given) ?
uPA generation: inconclusive; IL1B secr inh: inconclusive; DT40 TDP1 no CPT: 2.9µM*; DT40 TDP1 CPT: 4.1µM*; HT1080 IDH1KD tx: 8.2µM*; HT1080NT lethal: inconclusive

Compound activity: PubChem, National Center for Advancing Translational Sciences (NCATS)
